# Results from PubChem BioAssay (NCATS).
# “And” between values parts separate entries of the source, which are not always exact repeats. Equal entries are not always repeated. Inconclusive results are not listed. The source made the active and inactive calls. Unless noted, calls come from the whole dose curve; as a rule, active = well fitted curve in the direction sought with a large enough effect; inconclusive = small, poorly fitted or top-dose-only effect, or another doubt; inactive = no such curve, though single readings can be large; an effect the other way counts as inactive or inconclusive.
# Key:
# [1] = HPAF-II 24hr Apoptosis Induction qHTS against the NCATS CANVASS Library (AID 1347356); note: 0% is about no effect
# In short: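 Using an 11-point qHTS format, HPAF-II cells in DMEM/10% FBS received compounds for 24 h; doxorubicin titration as control. Caspase-3/7 activity quantified by DEVD-luciferase luminescence.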
# [2] = HPAF-II 12hr Apoptosis Induction qHTS against the NCATS CANVASS Library (AID 1347358); note: 0% is about no effect
# In short: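 Twelve-hour compound exposure of HPAF-II cells in DMEM with 10% FBS, then luminescent Caspase-Glo 3/7 detection after 15 min at room temperature; doxorubicin control.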
# [3] = HEK293 24hr Apoptosis Induction qHTS against the NCATS CANVASS Library (AID 1347359); note: 0% is about no effect
# In short: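 HEK293 cells (500/well, DMEM + 10% FBS) were exposed to compounds in an 11-point series for 24 hours at 37 degrees C, then caspase-3/7 activity was read by Caspase-Glo DEVD luciferase luminescence after 15 min.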
# [4] = HPAF-II 18hr Apoptosis Induction qHTS against the NCATS CANVASS Library (AID 1347360); note: 0% is about no effect
# In short: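 HPAF-II cells (500/well, DMEM + 10% FBS) were exposed to compounds for 18 hours at 37 degrees C. Caspase-3/7 activity was then read by Caspase-Glo 3/7 luminescence after 15 min at room temperature.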
# [5] = biological target: Luciferin 4-monooxygenase (Photinus pyralis) (UniProt P08659); test: Firefly luciferase counterscreen qHTS: Assay Interference Panel against the NCATS CANVASS Library (AID 1347363); note: 0% is about no effect
# In short: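 Purified P. pyralis luciferase was added to compounds (11-point series) preincubated 15 min at room temperature with substrate containing 0.013 mM D-luciferin and 0.013 mM ATP; luminescence was read after 5 min.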
# [6] = 10-beta competent E. coli microbial cell viability qHTS against the NCATS CANVASS Library (AID 1347376); note: 0% is about no effect
# In short: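 Overnight 37C exposure of 10-beta E. coli (0.2 OD) to an 11-point concentration series; ATP-based luminescence after 20 min room-temperature reagent incubation; daunomycin as control.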
# [7] = DH5-alpha competent E. coli microbial cell viability qHTS against the NCATS CANVASS Library (AID 1347377); conditions: outcome: dose series up to 46.1 µM unless noted
# In short: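 Overnight incubation at 37C, 5% CO2 of E. coli DH5-alpha (diluted to 0.2 OD) with compounds precedes BacTiter-Glo addition. Luminescence, acquired after 20 min at room temperature, reflects viable-cell ATP.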
# [8] = Inflammasome Signaling qHTS Counterscreen: IL-1-beta AlphaLISA counterscreen against the NCATS CANVASS Library (AID 1347381);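 note: cell-free check with purified IL-1β in medium and no THP-1 cells; 0% is about no effect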
# In short: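 Here, no cellular stimulation occurs; compounds in an 11-point series meet 4 pg purified IL-1-beta directly. Bead-based AlphaLISA detection follows (1 h acceptor/antibody, then 30 min donor, dark, room temperature), with excitation at 680 nm.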
# [9] = Cytotoxicity qHTS for assessment of Hepg2 cells membrane integrity screened against the NCATS CANVASS Library (AID 1347387)
# In short: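 Membrane damage in HepG2 monolayers was estimated from released LDH, measured with CytoTox-ONE (ex 560/em 590 nm), after 5 hr treatment across 0.59 nM - 46 uM final.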
# [10] = qHTS for activators of dead-cell proteases activity screened against the NCATS CANVASS Library (AID 1347392);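 note: luminescence from protease leaking out of membrane-damaged cells cleaving impermeant substrate; 0% is about no effect; rising signal means more cytotoxicity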
# In short: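 Cytotoxicity in HepG2 cells was assessed by released protease cleaving AAF-aminoluciferin, with luminescence as signal. Exposure lasted 5 h at 37C across an 11-point series.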
# [11] = Redox Reaction Profiling qHTS: Assay Interference Panel against the NCATS CANVASS Library (AID 1347401);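 note: 100% = activation by 2 µM chloranil control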
# In short: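 Quantitative HTS over an 11-point series was run in HEPES pH 7.3 with 50 mM NaCl, 200 uM DTT and 5 uM resazurin. Initial and 15-min resorufin fluorescence readings were taken.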
# [12] = qHTS to identify inhibitors of the type 1 interferon - major histocompatibility complex class I in skeletal muscle: primary screen against the NCATS Mechanism Interrogation Plate v5.0 (MIPE) Libary (AID 1347411); note: nearly all actives have a fitted effect of over 65% in size; note: potency is the fitted concentration of half-maximal effect;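 for activity change, negative = inhibition: plate controls were vehicle for no effect and reference inhibitor for full effect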
# In short: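 IFN-beta-driven (4 ng/ml) HLA-B-HiBit expression in CRISPR-tagged C25cl48 myoblasts; compounds 11-pt, 1:3, max 46 uM, 24 hr exposure; lytic NanoLuc complementation luminescence.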
# [13] = Primary qHTS for inhibitors of nuclear receptor binding SET domain protein 2 (NSD2) in an isogenic RCH-ACV NSD2 p.E1099K mutant (9B) (AID 1645876); note: nearly all actives have a fitted effect of over 70% in size; note: potency is the fitted concentration of half-maximal effect
# [14] = Primary qHTS for inhibitors of nuclear receptor binding SET domain protein 2 (NSD2) in an RCH-ACV wild type WT cells (2C) (AID 1645877); note: nearly all actives have a fitted effect of over 70% in size; note: potency is the fitted concentration of half-maximal effect
# [15] = biological target: Glutathione peroxidase 1 (Homo sapiens) (UniProt P07203); test: Primary qHTS Assay for Inhibitors of Recombinant Selenoprotein Glutathione Peroxidase 1 (GPX1) (AID 1845191); note: nearly all actives have a fitted effect of over 65% in size; note: potency is the fitted concentration of half-maximal effect
# In short: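 GPX1 10 nM, GR 100 nM, GSH 1 mM, NADPH 0.5 mM, CHP 0.5 mM (final). 30-min cpd preincubation, RT. Ex340/Em450 read t=0, t=15 min.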
# [16] = biological target: Phospholipid hydroperoxide glutathione peroxidase GPX4 (Homo sapiens) (UniProt P36969); test: Primary qHTS Assay for Inhibitors of Recombinant Selenoprotein Glutathione Peroxidase 4 (GPX4) (AID 1845192); conditions: outcome: dose series up to 50 µM unless noted; note: nearly all actives have a fitted effect of over 65% in size; for activity change, negative = inhibition: % is set by controls: 0 for no effect and ±100 for the full control effect
# In short: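 qHTS, GR-coupled: GPX4 200 nM + cpd 30 min RT → GSH 1 mM, NADPH 0.5 mM, GR 100 nM → CHP 0.5 mM start; fluor 340/450 at t0 and t15 min; no-enzyme wells as control.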
# [17] = qHTS drug screen for cell cycle checkpoint inhibitors in PARPi-resistant BRCA-mutant ovarian cancer cell lines. (AID 1963452; calls by dose curve; note: potency is the fitted concentration of half-maximal effect); conditions: PEO1/OlaR viability, CellTiter-Glo luminescence, 96 h; for Z-AUC: stronger effect = lower value
# In short: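 PEO1, PEO4 and PEO1/OlaR ovarian cancer cells, 600 per well, exposed 96 h at 37C to a dilution series. Viability read by CellTiter-Glo luminescence, normalized to DMSO and empty wells; activity summarized as Z-AUC.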
# [18] = qHTS assay to identify inhibitors of the type 1 interferon - major histocompatibility complex class I in skeletal muscle: Counter screen cell viability and HiBit confirmation (AID 1347412); conditions: iHSKM muscle cells + IFN-b, HiBiT or CellTiter-Glo, 24 h; for Potency: HiBiT; for activity change, negative = inhibition: Viability, at 45.9 µM (top of the series); note: potency is the fitted concentration of half-maximal effect; for activity change, negative = inhibition: % is set by controls: 0 for no effect and ±100 for the full control effect; for all read-outs here: nearly all actives have a fitted effect of over 60% in size
# In short: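 HLA-B*08:01–HiBiT knock-in immortalized human myoblasts (C25cl48) stimulated with 4.0 ng/ml human IFN-beta and dosed with compound in a 12-point 1:3 titration (top final 46 uM). After 24 hrs at 37 C, HiBiT lytic luminescence or CellTiter Glo ATP read out.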
# [19] = measured here: PEO1 parental Z-AUC
# Phospholipid hydroperoxide glutathione peroxidase GPX4 (Homo sapiens), sequence (P36969 whole entry, looked up): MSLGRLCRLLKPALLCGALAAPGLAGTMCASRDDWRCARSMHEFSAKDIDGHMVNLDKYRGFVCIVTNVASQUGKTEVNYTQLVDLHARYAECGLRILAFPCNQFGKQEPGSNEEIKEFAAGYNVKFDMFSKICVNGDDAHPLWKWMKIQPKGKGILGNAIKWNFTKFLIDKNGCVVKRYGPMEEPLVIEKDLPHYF
# Glutathione peroxidase 1 (Homo sapiens), sequence (P07203 whole entry, looked up): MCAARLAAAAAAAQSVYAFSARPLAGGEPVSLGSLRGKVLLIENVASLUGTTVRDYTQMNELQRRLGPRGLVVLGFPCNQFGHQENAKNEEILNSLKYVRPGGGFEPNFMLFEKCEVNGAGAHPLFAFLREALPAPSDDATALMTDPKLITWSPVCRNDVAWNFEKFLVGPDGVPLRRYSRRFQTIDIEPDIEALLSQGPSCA
# Luciferin 4-monooxygenase (Photinus pyralis), sequence (P08659 whole entry, looked up): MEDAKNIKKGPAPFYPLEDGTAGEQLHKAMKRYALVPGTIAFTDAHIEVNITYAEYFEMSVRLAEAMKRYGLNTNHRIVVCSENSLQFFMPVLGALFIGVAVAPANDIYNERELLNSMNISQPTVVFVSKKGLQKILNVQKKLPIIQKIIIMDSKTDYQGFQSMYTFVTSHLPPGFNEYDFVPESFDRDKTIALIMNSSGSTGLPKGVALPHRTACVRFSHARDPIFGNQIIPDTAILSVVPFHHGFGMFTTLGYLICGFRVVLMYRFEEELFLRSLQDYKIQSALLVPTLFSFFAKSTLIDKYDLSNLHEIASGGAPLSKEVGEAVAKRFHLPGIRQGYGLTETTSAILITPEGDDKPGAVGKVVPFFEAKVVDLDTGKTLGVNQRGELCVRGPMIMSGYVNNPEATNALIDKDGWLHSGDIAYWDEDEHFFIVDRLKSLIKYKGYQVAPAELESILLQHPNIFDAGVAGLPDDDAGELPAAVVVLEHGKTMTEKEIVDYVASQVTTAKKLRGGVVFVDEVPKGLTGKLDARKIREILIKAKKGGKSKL
compound,measurement,setting,value
C/C=C/c1cc2c(c(=O)o1)C(=O)[C@@H](O)[C@H](C)O2,outcome,[1],inactive
same,Potency,[2],inactive
same,Potency,[3],inactive
same,Potency,[4],inactive
same,Potency,[5],inactive
same,outcome,[6],inactive
same,outcome,[7],inactive
same,outcome,[8],inactive
same,outcome,[9],inactive
same,Potency,[10],inactive
same,Potency,[11],inactive
CC(=O)NCC(=O)N1[C@@H]2CC[C@H]1c1ccc(Nc3ncc(C(F)(F)F)c(NC4CCC4)n3)cc12,Potency,[12],4660 nM (active)
same,Potency,[13],590 nM (active)
same,Potency,[14],166 nM (active)
same,Potency,[15],inactive
same,Potency,[16],inactive
same,Z-AUC,[17],-0.104 (inactive)
same,Z-AUC,[17]; [19],-0.113
same,Z-AUC,[17]; measured here: PEO4 Z-AUC,-0.17
same,Potency,[18],3130 nM (active)
same,"activity change, negative = inhibition",[18],-29.6% (inactive)
CN(CCOc1ccc(C[C@H](Nc2ccccc2C(=O)c2ccccc2)C(=O)O)cc1)c1ccccn1,Potency,[12],inactive
same,Potency,[13],inactive
same,Potency,[14],inactive
same,Potency,[15],inactive
same,Z-AUC,[17],0.115 (inactive) and 0.904 (inactive)
same,Z-AUC,[17]; [19],0.442 and 0.488
same,Z-AUC,[17]; measured here: PEO4 Z-AUC,0.445 and 0.87
C=CCNC1=C2CC(C)CC(OC)C(O)C(C)/C=C(\C)C(OC(N)=O)C(OC)/C=C/C=C(\C)C(=O)NC(=CC1=O)C2=O (stereo unspecified),Potency,[12],58.7 nM (active)
same,Potency,[13],1320 nM (active)
same,Potency,[14],1320 nM (active)
same,Z-AUC,[17],-0.25 (inactive)
same,Z-AUC,[17]; [19],-0.657
same,Z-AUC,[17]; measured here: PEO4 Z-AUC,-0.0403
same,Potency,[18],49.7 nM (active)
CO[C@H]1/C=C\C=C(\C)C(=O)NC2=CC(=O)C(NCCN(C)C)=C(C[C@@H](C)C[C@H](OC)[C@H](O)[C@@H](C)/C=C(/C)[C@@H]1OC(N)=O)C2=O,Potency,[12],46.6 nM (active)
same,Potency,[13],332 nM (active)
same,Potency,[14],235 nM (active)
same,Potency,[15],inactive
same,Potency,[16],inactive
same,Potency,[17],219 nM (active)
same,Z-AUC,[17]; [19],-2.33
same,Z-AUC,[17]; measured here: PEO4 Z-AUC,-1.76
same,Potency,[18],17.6 nM (active)
COc1ccc(-n2cnc3cc(C(=O)N4CCCCC4)ccc32)cc1,Potency,[12],inactive
same,Potency,[13],inactive
same,Potency,[14],inactive
same,Potency,[15],inactive
same,Potency,[16],inactive
same,Z-AUC,[17],0.871 (inactive)
same,Z-AUC,[17]; [19],0.696
same,Z-AUC,[17]; measured here: PEO4 Z-AUC,0.92
CC[C@@]1(O)C(=O)OCc2c1cc1n(c2=O)Cc2c-1nc1cc(F)c(C)c3c1c2[C@@H](N)CC3,Potency,[12],165 nM (active)
same,Potency,[13],3.3 nM (active)
same,Potency,[14],2.6 nM (active)
same,Potency,[15],14500 nM (active)
same,Potency,[17],8.7 nM (active)
same,Z-AUC,[17]; [19],-3.81
same,Z-AUC,[17]; measured here: PEO4 Z-AUC,-2.97
same,Potency,[18],313 nM (active)
same,"activity change, negative = inhibition",[18],-10.9% (inactive)
CC1=C2[N-][C@H]([C@H](CC(N)=O)[C@@]2(C)CCC(=O)NC[C@@H](C)OP(=O)([O-])O[C@H]2[C@@H](O)[C@@H](n3cnc4cc(C)c(C)cc43)O[C@@H]2CO)[C@]2(C)N=C(C(C)=C3N=C(C=C4N=C1[C@@H](CCC(N)=O)C4(C)C)[C@@H](CCC(N)=O)[C@]3(C)CC(N)=O)[C@@H](CCC(N)=O)[C@]2(C)CC(N)=O.O.[Co+2],Potency,[12],8290 nM (active)
same,Potency,[13],inactive
same,Potency,[14],inactive
same,Potency,[15],inactive
same,Potency,[16],inactive
same,Z-AUC,[17],-0.864 (inactive)
same,Z-AUC,[17]; [19],0.932
same,Z-AUC,[17]; measured here: PEO4 Z-AUC,0.294
same,Potency,[18],14000 nM (active)
same,"activity change, negative = inhibition",[18],-18.1% (inactive)
